Screening data from PubChem BioAssay.
Sampled rows, rich in hits. Any-hit rate of the full collection: about 21%.
D3 ag = qHTS of D3 Dopamine Receptor Agonist: qHTS | D(3) dopamine receptor (Homo sapiens), P35462 | D3R DiscoveRx beta-arrestin cells, luminescence, 90 min | max activation, % | 410,000 tested, 0.58% active; in the data active = max activation above about 30%
Target sequence (P35462 whole entry, looked up): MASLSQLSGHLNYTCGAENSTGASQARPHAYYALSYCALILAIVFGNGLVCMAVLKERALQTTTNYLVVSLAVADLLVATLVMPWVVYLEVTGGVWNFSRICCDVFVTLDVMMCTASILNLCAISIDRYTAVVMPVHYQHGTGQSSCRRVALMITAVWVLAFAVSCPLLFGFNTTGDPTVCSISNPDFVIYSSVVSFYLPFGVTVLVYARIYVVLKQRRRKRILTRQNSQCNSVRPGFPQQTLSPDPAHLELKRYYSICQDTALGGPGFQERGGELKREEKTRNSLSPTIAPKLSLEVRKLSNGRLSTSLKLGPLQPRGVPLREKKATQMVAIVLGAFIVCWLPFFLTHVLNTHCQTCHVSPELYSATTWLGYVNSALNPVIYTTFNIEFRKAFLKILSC
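Agonist mode: compounds and dopamine controls were applied to plated cells for 90 min at 37 degrees C after an overnight attachment at 1500 cells/well. Luminescent read-out followed 30 - 60 minutes at room temperature with DiscoveRx detection reagent.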
D3 antag = qHTS of D3 Dopamine Receptor Antagonist: qHTS | D(3) dopamine receptor (Homo sapiens), P35462 | D3R cells, DiscoveRx beta-arrestin luminescence, antagonist mode; active compounds read low | max response, negative = inhibition, % | 360,000 tested, 2.5% active; in the data active = max response below about -50%; inconclusive = no clear call, values can overlap the other calls
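Cells expressing the human receptor were seeded at 1500 cells/well, incubated overnight at 37 degrees C in 5% CO2, then exposed to library compounds with dopamine controls for 90 minutes at 37 degrees C before luminescent detection.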
TDP1 cell CPT = qHTS for Inhibitors of human tyrosyl-DNA phosphodiesterase 1 (TDP1): qHTS in cells in presence of CPT; chicken DT40 Tdp1-/-;hTDP1 cells + 20 nM CPT, ATP luminescence, 48 h; Potency, µM (series often up to 46.2 µM), usual class: inhibitors; 420,000 tested, 12% active; AID 686979, 2013; also: nearly all actives have a fitted effect of over 55% in size
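Chicken DT40 Tdp1-/- cells complemented with human TDP1, 400 cells/well, exposed to compounds plus 20 nM camptothecin for at least 48 h at 37 C; viability read as ATP content by CellTiter-Glo luminescence.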
DT40 TDP1 no CPT = qHTS for Inhibitors of human tyrosyl-DNA phosphodiesterase 1 (TDP1): qHTS in cells in absence of CPT | DT40 Tdp1-/- hTDP1 cells, no CPT, ATP luminescence, 48 h | 420,000 tested, 15% active | AID 686978, 2013 | Potency, µM (doses to about 46.2 µM), hits mostly inhibitors; also: nearly all actives have a fitted effect of over 55% in size
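Cells were dispensed at 400 per well, compounds added by pin tool, plates incubated ≥48 hr at 37 °C, then CellTiter-Glo added for 30 min at room temperature before luminescence reading. Line: DT40 Tdp1-/- complemented with hTDP1; camptothecin omitted.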
ClpP mod = qHTS Assay for Activators of ClpP; ATP-dependent Clp protease proteolytic subunit (Bacillus subtilis (strain 168)), P80244; Potency, µM (top dose mostly 57.5 µM); 340,000 tested, 1.9% active; purified B. subtilis ClpP, FRET peptide cleavage, 20 min; active = well fitted falling curve with a large enough effect; inconclusive = small, poorly fitted or top-dose-only effect; inactive = no such curve, though single readings can be large or run the other way; also: the source files actives as falling curves though it sought activators and does not explain the sign; nearly all actives have a fitted effect of over 65% in size
Target sequence (P80244 whole entry, looked up): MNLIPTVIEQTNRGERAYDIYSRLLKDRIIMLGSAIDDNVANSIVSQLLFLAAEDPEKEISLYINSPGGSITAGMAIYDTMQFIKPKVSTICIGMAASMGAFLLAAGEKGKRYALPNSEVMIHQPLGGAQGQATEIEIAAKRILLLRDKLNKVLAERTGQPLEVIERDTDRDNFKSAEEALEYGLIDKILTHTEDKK
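Buffer: 100 mM Tris/HCl pH8, 100 mM KCl, 0.05% low protease BSA, 2.5% glycerol, 0.01% Tween-20. ClpP 10 microg/mL final; 20 min RT; delta FRET normalized to ADEP and DMSO controls.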
IL1B secr inh = qHTS for Inhibitors of Inflammasome Signaling: IL-1-beta AlphaLISA Primary Screen; THP-1 LPS/ATP IL-1B secretion, AlphaLISA, 16 h; active compounds read low; activity change, % at 57.5 µM; 360,000 tested, 4.7% active; AID 743279, 2014; in the data active = activity change below about -50%; inconclusive = mostly about -30% to -49%
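Secreted IL-1B measured by AlphaLISA bead assay after 16 h compound exposure of THP-1 cells; compounds (final up to 57.5 uM) added 1 h before LPS (250 ng/mL) and ATP (1.25 mM) stimulation; lower signal means less secretion.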
Each line names hits and unclear results; the compound was inactive in the other large screens; ! = not confirmed by another sample. Unless noted, calls follow the shape of the dose curve; as a rule, active = well fitted inhibition curve with a large enough effect; inconclusive = small, poorly fitted or top-dose-only effect; inactive = flat fitted curve, though single readings scatter.

O=C1NC(=S)N(c2ccccc2)C(=O)C1C(c1ccncc1)C1C(=O)NC(=S)N(c2ccccc2)C1=O (stereo unspecified)	none
CC(C)(C)OC(=O)N1CCCC(C(=O)Nc2cccc(C(=O)NCCc3ccccc3)c2)C1 (stereo unspecified)	TDP1 cell CPT 15µM, DT40 TDP1 no CPT 21µM
O=C1NCN(c2ccccc2)C12CCN(CCCOc1ccc(F)cc1)CC2	TDP1 cell CPT inconclusive, DT40 TDP1 no CPT 23µM (no result: D3 antag, ClpP mod, IL1B secr inh)
O=C(CCCOc1ccc(Cl)cc1Cl)Nc1cc(S(=O)(=O)N2CCOCC2)ccc1N1CCOCC1	TDP1 cell CPT inconclusive, DT40 TDP1 no CPT inconclusive, IL1B secr inh inconclusive
O=C(NCCc1ccccc1)c1ccc(CSc2nc3cccnc3n2Cc2ccc(F)cc2)cc1	TDP1 cell CPT inconclusive, DT40 TDP1 no CPT 15µM (no result: D3 antag, IL1B secr inh)
CN(N)N=Nc1nc2c([nH]1)c(=O)n(C)c(=O)n2C	ClpP mod inconclusive
COc1ccc2cc(C(=O)C3CCCN(C4CCOCC4)C3)ccc2c1 (stereo unspecified)	D3 antag inconclusive, TDP1 cell CPT 21µM, DT40 TDP1 no CPT 13µM (no result: ClpP mod)
Cc1ccc(-c2nc(S(=O)(=O)c3ccc(C)cc3)c(SCC(=O)Nc3ccc(F)cc3)o2)cc1	TDP1 cell CPT 16µM, DT40 TDP1 no CPT 23µM (no result: D3 antag, IL1B secr inh)
O=C(CCl)Nc1nccs1	TDP1 cell CPT 2.6µM, DT40 TDP1 no CPT 5.8µM, IL1B secr inh -62
Cc1ccnc2c1NC(=O)c1cccnc1N2C1CC1	TDP1 cell CPT 6.5µM!, DT40 TDP1 no CPT 8.2µM!
O=c1[nH]c(=O)n(Cc2ccco2)c(O)c1/C=N/N1CCCCC1	none
C=C(CO)CC1CC(O)[C@]2(C)OC3CC4OC5C[C@]6(C)O[C@]7(C)CCC8OC9C[C@]%10(C)OC%11C(C)=CC(=O)OC%11CC%10OC9C[C@@H](C)C8OC7CC6O[C@]5(C)C/C=C\C4OC3CC2O1 (stereo partly specified)	TDP1 cell CPT 23µM, DT40 TDP1 no CPT 16µM
O=C(O)CSC(=S)N1CC2CC(C1)c1cccc(=O)n1C2 (stereo unspecified)	DT40 TDP1 no CPT inconclusive
CCCCCn1c(=O)c(C(=O)Nc2nc3ccccc3[nH]2)c(O)c2ccccc21	TDP1 cell CPT 2.9µM, DT40 TDP1 no CPT 5.2µM (no result: ClpP mod)
COc1c(C)cc(C(=O)C2CCCN(Cc3cccc(O)c3)C2)cc1C (stereo unspecified)	D3 antag -60, TDP1 cell CPT inconclusive, DT40 TDP1 no CPT inconclusive
Cc1cccc(-n2c(/C=C/c3ccccn3)nc3ccccc3c2=O)c1	TDP1 cell CPT 23µM, DT40 TDP1 no CPT inconclusive, IL1B secr inh -52
Cc1cccn2c(=O)c3cc(C(=O)N4CCC5(CC4)OCCO5)n(C)c3nc12	TDP1 cell CPT 1.2µM, DT40 TDP1 no CPT 1.3µM
O=C(Nc1nccs1)C(Cl)(Cl)Cl	none (no result: ClpP mod)
CC/C(=N\Nc1ccccc1)c1c(O)n(-c2ccccc2)c(=O)[nH]c1=O	none
CC1(CCO)C(=O)NC(=S)NC1=O	none
Cc1cccc(N(C)S(=O)(=O)c2cc(-c3cnc(C4CC4)o3)ccc2C)c1	TDP1 cell CPT 16µM, DT40 TDP1 no CPT 23µM (no result: D3 antag, IL1B secr inh)
CN(C)C1(CNC(=O)Nc2ccc(Cl)c(Cl)c2)CCCCC1	D3 antag -55, TDP1 cell CPT inconclusive, DT40 TDP1 no CPT inconclusive, IL1B secr inh -72 (no result: ClpP mod)
CN(Cc1ccccc1)C(=O)Cn1c(=O)oc2cc(S(=O)(=O)NCc3ccccc3)ccc21	TDP1 cell CPT 15µM, DT40 TDP1 no CPT 21µM
c1cc2c(c(NC3=NCCN3)c1)CCCC2	TDP1 cell CPT inconclusive, DT40 TDP1 no CPT inconclusive (no result: D3 antag, ClpP mod, IL1B secr inh)
COC(=O)c1ccc(C(C(=O)NC2CCCCC2)N(CCN2CCOCC2)C(=O)Cc2cccs2)cc1 (stereo unspecified)	DT40 TDP1 no CPT inconclusive (no result: ClpP mod)
CCCCn1c(=O)c(C(=O)Nc2cnccn2)c(O)c2ccccc21	TDP1 cell CPT 2.9µM, DT40 TDP1 no CPT 5.2µM
CCC(CC)C(=O)NC1CCSC1=O (stereo unspecified)	none
CNC(=O)OCCc1n(C)cc[n+]1C	none
CCCCC(=O)OCC(=O)C1(O)Cc2c(O)c3c(c(O)c2C(OC2CC(NC(=O)C(F)(F)F)C(O)C(C)O2)C1)C(=O)c1c(OC)cccc1C3=O (stereo unspecified)	TDP1 cell CPT 1.2µM, DT40 TDP1 no CPT 2.1µM, IL1B secr inh inconclusive
CCCCCn1c(=O)c(C(=O)Nc2ccccc2Cl)c(O)c2ccccc21	TDP1 cell CPT 5.2µM, DT40 TDP1 no CPT 5.2µM
O=C(Cc1ccccc1)N1CCN(CCCc2ccccc2)CC1	TDP1 cell CPT inconclusive, DT40 TDP1 no CPT inconclusive
CN1CCN(c2ccc([N+](=O)[O-])c(N3CCCCC3)c2)CC1	none (no result: ClpP mod)
CCCCn1c(=O)c(C(=O)NCc2ccccc2OC)c(O)c2ccccc21	TDP1 cell CPT inconclusive, DT40 TDP1 no CPT inconclusive
COc1ccc(NC(=O)CSc2oc(-c3cccs3)nc2S(=O)(=O)c2ccccc2)c(OC)c1	D3 ag 59, TDP1 cell CPT 21µM, DT40 TDP1 no CPT 23µM (no result: D3 antag, IL1B secr inh)
COc1cccc2c1C(=O)c1c(O)c3c(c(O)c1C2=O)C[C@@](O)(C(=O)CO)C[C@@H]3O[C@H]1C[C@H](N)[C@H](OC2CCCCO2)[C@H](C)O1 (stereo partly specified)	TDP1 cell CPT 0.28µM, DT40 TDP1 no CPT inconclusive (no result: D3 ag, D3 antag, IL1B secr inh)
O=C1NCN(c2ccccc2)C12CCN(C(CCc1ccccc1)c1nnnn1C1CCCC1)CC2 (stereo unspecified)	TDP1 cell CPT inconclusive, DT40 TDP1 no CPT inconclusive, IL1B secr inh inconclusive
